As a reminder, the inhibition is the percentage by which the read-out fell short of the control.

Activity calls are given as the source filed them. No rule for the calls is given here.

The target in this assay is Pantothenate synthetase (Mycobacterium tuberculosis (strain ATCC 25618 / H37Rv)) (UniProt P9WIL5). Briefly: Coupled enzyme confirmation of inhibitors against recombinant Mtb PanC (AID 375).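 Also: 0% = full reaction with vehicle and 100% = no enzyme background.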 Particulars: coupled enzyme assay; at 10 µM, active compounds read high.
Chain of Pantothenate synthetase (Mycobacterium tuberculosis (strain ATCC 25618 / H37Rv)) (P9WIL5 whole entry, looked up): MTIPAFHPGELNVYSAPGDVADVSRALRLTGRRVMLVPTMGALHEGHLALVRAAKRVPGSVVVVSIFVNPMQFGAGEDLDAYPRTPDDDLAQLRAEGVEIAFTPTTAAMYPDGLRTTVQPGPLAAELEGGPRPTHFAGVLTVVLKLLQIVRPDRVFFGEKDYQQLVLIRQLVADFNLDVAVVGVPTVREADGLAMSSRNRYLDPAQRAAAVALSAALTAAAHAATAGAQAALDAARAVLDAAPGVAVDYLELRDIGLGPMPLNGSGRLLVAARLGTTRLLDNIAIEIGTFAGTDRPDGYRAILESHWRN
As to `CC[C@H]1OC(=O)C[C@@H](O)[C@H](C)[C@@H](O[C@@H]2O[C@H](C)C[C@H](N(C)C)[C@H]2O)[C@@H](CC=O)C[C@@H](C)C(=O)C=C[C@]2(C)O[C@H]2[C@@H]1C`, the inhibition was 0% (inactive).

In the case of `CC(=O)OC1c2ccccc2C(=O)N1Cc1ccccc1Cl` (configuration not stated), the inhibition is 0% (inactive).

Turning to `NC(=O)CSc1cn(CCNC(=O)c2cccs2)c2ccccc12`, the inhibition is 0% (inactive).

Consider `CCC(C(=O)O)n1c(C(F)(F)F)nc2ccccc21` (configuration not stated), for which the inhibition was 4% (inactive).

Regarding `CCSc1nc2c(c(=O)[nH]1)C(c1cccnc1)C(C(=O)OC(C)C)=C(C)N2` (configuration not stated), the inhibition is 0% (inactive).

For `CC(C)OC(=O)c1cccc(C(=O)O)n1`, the inhibition was 4% (inactive).

Turning to `CCCn1c(SCC(=O)Nc2ccccc2C(=O)OCC)nc2c1c(=O)n(C)c(=O)n2C`, the inhibition was 0% (inactive).

Turning to `O=C(Cn1cnc2c(cnn2-c2ccc(F)cc2)c1=O)N1CCCc2ccccc21`, the inhibition was 0% (inactive).

As to `CCc1ccccc1N1C(=O)C2CC(C)=C(C)CC2C1=O` (configuration not stated), the inhibition is 0% (inactive).

As to `CCCOc1ccc(N2C(=O)CC(SCCN)C2=O)cc1` (configuration not stated), the inhibition was 0% (inactive).

`Cc1ccc(CCNC(=O)C2CCN(S(=O)(=O)c3cccc4nsnc34)CC2)cc1`: the inhibition was 6% (inactive).

For `CCOC(=O)c1sc(NC(=O)C2CC=CCC2C(=O)O)nc1C` (configuration not stated), the inhibition was 3% (inactive).

In the case of `CCOc1ccc(C(=O)OCc2nnc(-c3cccs3)o2)cc1OC`, the inhibition is 0% (inactive).

Consider `COc1ccc(N(CC(=O)N2c3ccccc3CC2C)S(=O)(=O)c2c(C)noc2C)cc1` (configuration not stated), for which the inhibition was 7% (inactive).

As for `O=C(Oc1ccc(Cl)cc1N1C(=O)CCC1=O)c1ccco1`, the inhibition is 6% (inactive).

With `CCOC(=O)c1c(C)oc2ccc(O)c(CN(C)C)c12`, the inhibition was 0% (inactive).

For the compound `O=S(=O)(c1cccc2nsnc12)N1CCN(c2ncccn2)CC1`, the inhibition was 0% (inactive).

On to `CCOc1ccccc1C(=O)Nc1nnc(CC)s1`, for which the inhibition was 0% (inactive).

As for `CCc1nnc(NC(=O)CSc2nnc(CSc3nc(C)cc(C)n3)n2CC)s1`, the inhibition was 1% (inactive).

In the case of `CC(C)[C@H](NC(=O)NCc1ccc(Cl)cc1)C(=O)O`, the inhibition was 0% (inactive).

Take `CCOc1ccccc1N1CC(O)=C(c2nc3ccccc3s2)C1=N`: the inhibition is 9% (inactive).

Turning to `C=C(C)Cn1c(-c2ccccc2)nc2ccccc21`, the inhibition was 0% (inactive).
